Results from PubChem BioAssay (Tox21).
Records with an inconclusive call do not appear. A number with no mark means an inactive call. Active and inactive are the calls of the source. Calls follow the shape of the dose curve; as a rule, active = well fitted activation curve with a large enough effect in the repeat runs; inconclusive = weak or mixed curves; inactive = flat fitted curve, though single readings scatter.

experiment: A CellTox Green Cytotoxicity Assay to monitor cytotoxicity in HEK293 cells - 8 hour (AID 1224884); conditions: CellTox Green fluorescence; series mostly up to 76.8 µM; cytotoxicity increase: at the top concentration; also: nearly all actives have a fitted effect of over 35% in size
Description: National Center for Advancing Translational Sciences [NCATS]
NIH Chemical Genomics Center [NCGC]
U.S. Environmental Protection Agency [EPA]
National Institutes of Environmental Health Sciences [NIEHS]
National Toxicology Program [NTP]
Cell-based models are critical for drug discovery. Determining the natural cytotoxic effects resulting from test compounds is an essential research activity. A CellTox Green Cytotoxicity Assay to monitor cytotoxicity in real time of continues cell culture during 40 hours of the compound treatment was used to screen Tox21 10K library compounds in Hek293 cells. CellTox Green Cytotoxicity Assay is a nonlytic, homogeneous, biofluorescent method to measure cytotoxicity in cell culture after experimental manipulation. The assay system uses a proprietary asymmetric cyanine dye that is excluded from viable cells but preferentially stains the dead cell's DNA. […] Viable cells produce no appreciable increases in fluorescence. Therefore, the fluorescence signal produced by the binding interaction with dead cell DNA is proportional to cytotoxicity.
The mixture of Hek293 cell suspension and reagents were dispensed at 600cells/6 ul/well in 1536-well tissue culture treated black solid bottom plates using a Multidrop dispenser. After the assay plates were incubated at a 37 C/5% CO2 incubator for 5 hours, 23 nL of compounds dissolved in DMSO, positive and negative controls was transferred to the assay plate by a pintool work station. The plates were incubated at 37 C for 40 hours. The fluorescence intensity were measured at 0h, 8h, 16h, 24h, 32h and 40h time points using ViewLux plate reader during compound treatment.
% is scaled to controls: 0 for no effect and ±100 for the full control effect; potency is read from the fitted curve at half-maximal effect.

SMILES	cytotoxicity increase	Potency
CC(=O)c1ccc(Cl)c(Cl)c1Cl	11.2%	–
O=C(O)c1ccccc1-n1cc(C(=O)O)c(=O)c2cc(Nc3c(F)cc(F)cc3Cl)c(Cl)cc21	1.73%	–
CC1(COc2ccc(CC3SC(=O)NC3=O)cc2)CCCCC1 (stereo not given)	23.7% [at 35.3 µM]	–
CCC(C)C1N=C(C)C(C)S1 (stereo not given)	2.6%	–
CCCC(=O)OCCC(C)C	0.137%	–
O=C(O)c1cccnc1Nc1cccc(C(F)(F)F)c1	-5.59% [at 35.3 µM]	–
CCC(CC)C(=O)O	-4.91%	–
O=C1CCCN1CCO	0.908%	–
OCC(O)c1ccccc1 (stereo not given)	27.4%	–
O=C(c1ccco1)N1CCNCC1	12.6% [at 35.3 µM]	–
CCCCCCCCCC(C)C=O (stereo not given)	–	24.5 µM (active)
CCCCCC1CCC(=O)O1 (stereo not given)	1.78%	–
Cc1c(Nc2ncccc2C(=O)O)cccc1C(F)(F)F	-15.6% [at 35.3 µM]	–
O=C(OCCOCCOCCOC(=O)c1ccccc1)c1ccccc1	6.91%	–
O=C(C1CCCCC1)N1CC(=O)N2CCCc3ccccc3C2C1 (stereo not given)	2.82% [at 35.3 µM]	–
C/C=C1\[C@H]2C=C(C)C[C@]1(N)c1ccc(=O)[nH]c1C2	2.61% [at 35.3 µM]	–
CC(CC(C#N)(c1ccccc1)C(C)C)N(C)C (stereo not given)	-7.74% [at 35.3 µM]	–
O=[N+]([O-])c1ccc(Cl)cc1Cl	0.2%	–
O=C(O)c1ccc(O)c(O)c1	0.744%	–
Cc1cc(C)n(CO)n1	2.19%	–

SMILES	cytotoxicity increase	Potency
CC(C)(Cc1c[nH]c2ccccc12)NCC(O)COc1ccccc1C#N (stereo not given)	-2.56% [at 35.3 µM]	–
CCCCCCCCCCCCN1CCOCC1	14.4%	–
Clc1nc2ccccc2nc1Cl	14.8%	–
CC(=O)Oc1cccc2c1C(=O)c1c(OC(C)=O)cc(C(=O)O)cc1C2=O	12% [at 35.3 µM]	–
Oc1ccc(Oc2ccccc2)cc1	18.1%	–
COc1cc(C)c(Cc2cnc(N)nc2N)cc1OC	2.43% [at 35.3 µM]	–
C/C(=C(\CCO)SS/C(CCO)=C(\C)N(C=O)Cc1cnc(C)nc1N)N(C=O)Cc1cnc(C)nc1N	-1.55% [at 35.3 µM]	–
CC(O)C(C)O (stereo not given)	-2.15%	–
O=C(O)c1cc(C(=O)O)c(C(=O)O)cc1C(=O)O	-12.1%	–
C=C[Si](OCC)(OCC)OCC	-8.55%	–
C1=COCCC1	-4.98%	–
CCCCCCCCS	-0.229%	–
CC(CN=Cc1ccccc1O)N=Cc1ccccc1O (stereo not given)	6.11%	–
C/C(=C\C(C)CC(C)CC(C)C)C1CC(=O)OC1=O (stereo not given)	-10.1%	–
O=C(O)COCC(=O)O	-2.71%	–
COc1ccc(/C=C/c2cc(OC)cc(=O)o2)cc1	-11.4% [at 35.3 µM]	–
CCC[Si](OC)(OC)OC	1.41%	–
CC(COc1ccccc1)NC(C)C(O)c1ccc(O)cc1 (stereo not given)	-2.48% [at 35.3 µM]	–
COC(=O)/C=C/C(C)=C\C=C\C(C)=C\C=C\C=C(C)\C=C\C=C(C)\C=C\C(=O)O	5.6%	–
COc1cc(CNC(=O)CCCC/C=C/C(C)C)ccc1O	13.2%	–
